Hit rate of the full screen: of about 410,000 compounds, about 5,100 (1.2%) were called active. Roughly 8% stayed inconclusive and do not appear here. The list comes from a sample in which actives are over-represented; it also holds similar structures and randomly drawn compounds. Where a call stands in place of a potency, no number is given. Unmarked numbers belong to inactive results. The call rests on the fitted dose curve; tested in HEK293T cells.
Experiment: High Throughput Screening for Foot and Mouth Disease Virus Antivirals; further: read-out not given here; nearly all actives have a fitted effect of over 45% in size
Conditions: FMDV antiviral cell-based qHTS; series mostly up to 57.9 µM
Potency means the concentration at half of the fitted maximal effect.

Compound | Potency | activity change, negative = inhibition
CCOC(=O)c1ccc(NC(=O)CC2C(=O)N(c3cccc(OC)c3)C(=O)N2C2CCCCC2)cc1 (centres undefined) | inactive | 
COc1cc(/C=C/c2ccc(/C=C/c3cc(OC)c(OC)c(OC)c3)cc2)cc(OC)c1OC | 22.4 µM (active) | 
O=c1c(-c2cc(F)cc(F)c2)nc2cnc(Oc3ccccc3)nc2n1C[C@H]1CCCO1 | inactive | 
COc1cc2c(cc1OC)CC1(CCCCC1)N=C2 | inactive | 
O=C(Nc1cccc(F)c1)N1CC2(CCN(C(=O)c3cnccn3)CC2)C1 | inactive | 
CCCCCn1c(SCCC(C)C)nc2c1c(=O)[nH]c(=O)n2C | 39.8 µM (active) | 
O=C(OCC(=O)N1CCN(C(=O)c2ccco2)CC1)c1ccc(Cl)c(Cl)c1 | inactive | 
COc1ccc(NC(=O)N2CC3(CCN(C(=O)c4cccn4C)CC3)C2)cc1 | inactive | 
CSCCC(NS(=O)(=O)c1ccc(C)cc1)C(=O)NCCc1c[nH]c2ccccc12 (centres undefined) | inactive | 
CCc1ccccc1OCCSc1nc(-c2cccs2)nc2cc(=O)[nH]n12 | inactive | 
Cn1c(=O)c2c(nc(SCC(=O)Nc3ccc(F)cc3)n2Cc2ccccc2)n(C)c1=O | inactive | 
CN1CCN(C(=O)O[C@@H]2c3nccnc3C(=O)N2c2ccc(Cl)cn2)CC1 | inactive | 
CCOC(=O)c1[nH]c(C)c(CCC(=O)N2CCN(c3ccccc3)CC2)c1C | inactive | 
C=CS(=O)c1sc(Cl)c(N2CCOCC2)c1[N+](=O)[O-] (centres undefined) | 28.2 µM (active) | 
CCc1nc(C)cn1S(=O)(=O)c1cc([N+](=O)[O-])ccc1Cl | 20 µM (active) | 
O=C(CCc1nc(CN2CCN(S(=O)(=O)c3ccc(Br)cc3)CC2)no1)N1CCCCC1 | inactive | 
OCC1CCCN(c2nc3cc4c(cc3cc2CNCc2cccs2)OCO4)C1 (centres undefined) | inactive | 
COc1cc(CCC(=O)Nc2ccncc2Cl)cc(OC)c1OC | inactive | 
CC(=O)Nc1c(C)nn(-c2ccccc2)c1N1CCC(C(=O)Nc2cc(Cl)ccc2C)CC1 | inactive | 
Fc1cccc(/C=N\N=C/c2cccc(F)c2)c1 | inactive | 
COCCn1c(=O)c(CCc2ccccc2)nc2cnc(N3CCNCC3)nc21 | inactive | 
Cc1ccc(S(=O)(=O)N(C)CC(=O)NCCc2c[nH]c3ccccc23)cc1 | 15.8 µM (active) | 
COc1ccc(-c2[nH]c3c(c2-c2c(-n4cccc4)n(C)c(=O)n(C)c2=O)c(=O)n(C)c(=O)n3C)cc1 | inactive | 
C=C1C([C@@]2(C)C(OC(C)=O)CC(=O)O[C@@](C)(COC(C)=O)C2CC(=O)OC)C(OC=O)C(OC(=O)C(O)C(C)CC)[C@]2(C)C(c3ccoc3)CC(=O)C12O (some centres undefined) | inactive | 
OC[C@@H]1CN(Cc2ccc(-c3ccccc3)cc2)C[C@H](n2cnc3c(NC4CCCC4)ncnc32)O1 | 15.8 µM (active) | 

Compound | Potency | activity change, negative = inhibition
CC1CC(C)CN(C/C=C/c2ccccc2[N+](=O)[O-])C1 (centres undefined) | inactive | 
CCC(=O)N1CCc2cc(CNS(=O)(=O)c3ccc(Br)s3)ccc21 | inactive | 
Cc1nc2cnc(Nc3ccccc3)nc2n(C[C@H]2CCCO2)c1=O | inactive | 
Cn1cnc(C(F)(F)F)c1-c1ccc([N+](=O)[O-])cc1 | inactive | 
COc1ccc(CC(=O)Nc2nnc3n2CCS3)cc1OC | inactive | 
COc1cc(OC)cc(C(=O)Nc2ccc3nc(Nc4cccc(C(F)(F)F)c4)cc(C)c3c2)c1 | inactive | 
COc1ccc(CCNc2nc3ccc(C)cc3n3cnnc23)cc1OC | inactive | 
Cc1ccc(C)c(N2CCN(C(=O)CCc3c(C)nc4c(c3C)c(=O)n(C)c(=O)n4C)CC2)c1 | inactive | 
CC(C)OCCCNc1ncnc2c1[nH]c1ccc(F)cc12 | 39.8 µM (active) | 
CCOC(=O)c1c(SCC(=O)Nc2cccc(C)c2C)nc(=O)[nH]c1C | inactive | 
O=C(NCc1ccc(Cl)cc1)c1ccc2c(c1)nnn2C1CCCC1 | inactive | 
CCCCCCCC/C=C\CCCCCCCC(=O)OC[C@H](CO)OC(C)=O |  | -19.7% [at 6.7 µM]
O=C(Nc1ccccc1C(=O)N1CCOCC1)c1ccc(CSc2ccccc2)cc1 | inactive | 
COc1ccc(C2Oc3c(I)c(OC)cc(OC)c3CC2O)cc1OC (centres undefined) | inactive | 
O=C(CSc1nnc(-c2ccco2)n1CC1CCCO1)c1ccccc1 (centres undefined) | inactive | 
Cc1ccc(C(=O)Nc2cccc(-c3nc(CNC(=O)c4ccccc4-n4cccn4)c(C)o3)c2)s1 | inactive | 
CC(C)CCN1C(=O)c2ccc(C(=O)Nc3cccc(S(N)(=O)=O)c3)cc2C1=O | 28.2 µM (active) | 
Cn1cnc([N+](=O)[O-])c1Sc1ccccc1 | 28.2 µM (active) | 
Cc1ccc(C(=O)Nc2nc(-c3ccccc3)ns2)cc1 | inactive | 
COCCn1c(=O)c(-c2cc(F)cc(F)c2)nc2cncnc21 | inactive | 
CN(Cc1cccc2ncccc12)C(=O)c1cnn(-c2nccc(-c3ccccc3F)n2)c1C1CC1 | 3.98 µM (active) | 
Nc1nc2c(ncn2[C@@H]2O[C@H](COP(=O)(O)OP(=O)(O)OP(=O)(O)O)[C@@H](O)C2O)c(=O)[nH]1 (some centres undefined) | inactive | 
O=c1c(-c2ccc(F)cc2)nc2cnc(N3CCNCC3)nc2n1Cc1cccs1 | inactive | 
NCCCCCC(=O)N/N=C/c1ccc2nccnc2c1 | inactive | 

From PubChem BioAssay AID1159524 (National Center for Advancing Translational Sciences (NCATS), 2015)
